Assay results reported in the supplement of paper PMC10849652.
Targets with a hit are over-represented here; the source holds about 7,900 in all. About 0.6% of all pairs of compound and target were hits. Unmarked numbers belong to inactive results.

Key:
Assay in all cases: log2 fold change, soluble protein after heating vs DMSO (PISA); higher = thermal stabilisation; K562 cells, 10 uM, 30 min; active = over 0.2 and 3.5 SD of the protein, either way, in both replicates (recomputed)
[1] = compound: NC(=O)Nc1cc(-c2cccc(F)c2)sc1C(=O)N[C@H]1CCCNC1
In short: (§1)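 Soluble protein was defined as the supernatant after 21,000xg for 90 min. It came from K562 cells at 2×10^6 cells/mL given 10 μM compound for 30 min, heated in aliquots for 3 min across 48°C-58°C, pooled, and extracted in PBS with 0.5% NP-40 at 4°C, and was quantified by TMTpro 16plex LC-MS/MS with equalised channel sums. Thermal stability against control samples, from duplicates, is reported as log2 fold change.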

[2] = compound: NC(=O)c1cnc(N[C@@H]2CCCC[C@@H]2N)nc1Nc1cccc(-n2nccn2)c1
In short: as §1

[3] = compound: NC1(c2ccc(-c3nc4ccn5c(=O)[nH]nc5c4cc3-c3ccccc3)cc2)CCC1
In short: as §1

[4] = compound: NCC(=O)Nc1ccc(-n2nc(C(F)(F)F)cc2-c2ccc3c(ccc4ccccc43)c2)cc1
In short: as §1

entinostat = compound: Nc1ccccc1NC(=O)c1ccc(CNC(=O)OCc2cccnc2)cc1 [entinostat]
In short: as §1

vorinostat = compound: O=C(CCCCCCC(=O)Nc1ccccc1)NO [vorinostat]
In short: as §1

citarinostat = compound: O=C(CCCCCCNC(=O)c1cnc(N(c2ccccc2)c2ccccc2Cl)nc1)NO [citarinostat]
In short: as §1

silmitasertib = compound: O=C(O)c1ccc2c(c1)nc(Nc1cccc(Cl)c1)c1ccncc12 [silmitasertib]
In short: as §1

[5] = compound: O=C1NC(=O)C(c2cnc3ccccn23)=C1c1cn2c3c(cc(F)cc13)CN(C(=O)N1CCCCC1)CC2
In short: as §1

[6] = compound: c1cc(OCCN2CCCCC2)cc(-c2n[nH]c3ccc(-c4nnc[nH]4)cc23)c1
In short: as §1

entospletinib = compound: c1cn2cc(-c3ccc4cn[nH]c4c3)nc(Nc3ccc(N4CCOCC4)cc3)c2n1 [entospletinib]
In short: as §1

Sequence of UniProt Q9BUA3 (Q9BUA3 whole entry, looked up): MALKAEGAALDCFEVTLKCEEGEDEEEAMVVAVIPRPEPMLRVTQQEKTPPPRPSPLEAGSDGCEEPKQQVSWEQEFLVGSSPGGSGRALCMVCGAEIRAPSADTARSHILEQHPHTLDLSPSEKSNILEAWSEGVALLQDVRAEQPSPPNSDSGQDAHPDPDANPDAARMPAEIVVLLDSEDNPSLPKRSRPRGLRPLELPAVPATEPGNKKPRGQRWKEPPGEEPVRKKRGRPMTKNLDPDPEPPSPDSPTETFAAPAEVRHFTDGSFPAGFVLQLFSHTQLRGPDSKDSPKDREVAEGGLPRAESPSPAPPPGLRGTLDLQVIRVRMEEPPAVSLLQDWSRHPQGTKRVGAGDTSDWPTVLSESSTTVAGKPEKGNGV
Sequence of UniProt Q01082 (Q01082 whole entry, looked up): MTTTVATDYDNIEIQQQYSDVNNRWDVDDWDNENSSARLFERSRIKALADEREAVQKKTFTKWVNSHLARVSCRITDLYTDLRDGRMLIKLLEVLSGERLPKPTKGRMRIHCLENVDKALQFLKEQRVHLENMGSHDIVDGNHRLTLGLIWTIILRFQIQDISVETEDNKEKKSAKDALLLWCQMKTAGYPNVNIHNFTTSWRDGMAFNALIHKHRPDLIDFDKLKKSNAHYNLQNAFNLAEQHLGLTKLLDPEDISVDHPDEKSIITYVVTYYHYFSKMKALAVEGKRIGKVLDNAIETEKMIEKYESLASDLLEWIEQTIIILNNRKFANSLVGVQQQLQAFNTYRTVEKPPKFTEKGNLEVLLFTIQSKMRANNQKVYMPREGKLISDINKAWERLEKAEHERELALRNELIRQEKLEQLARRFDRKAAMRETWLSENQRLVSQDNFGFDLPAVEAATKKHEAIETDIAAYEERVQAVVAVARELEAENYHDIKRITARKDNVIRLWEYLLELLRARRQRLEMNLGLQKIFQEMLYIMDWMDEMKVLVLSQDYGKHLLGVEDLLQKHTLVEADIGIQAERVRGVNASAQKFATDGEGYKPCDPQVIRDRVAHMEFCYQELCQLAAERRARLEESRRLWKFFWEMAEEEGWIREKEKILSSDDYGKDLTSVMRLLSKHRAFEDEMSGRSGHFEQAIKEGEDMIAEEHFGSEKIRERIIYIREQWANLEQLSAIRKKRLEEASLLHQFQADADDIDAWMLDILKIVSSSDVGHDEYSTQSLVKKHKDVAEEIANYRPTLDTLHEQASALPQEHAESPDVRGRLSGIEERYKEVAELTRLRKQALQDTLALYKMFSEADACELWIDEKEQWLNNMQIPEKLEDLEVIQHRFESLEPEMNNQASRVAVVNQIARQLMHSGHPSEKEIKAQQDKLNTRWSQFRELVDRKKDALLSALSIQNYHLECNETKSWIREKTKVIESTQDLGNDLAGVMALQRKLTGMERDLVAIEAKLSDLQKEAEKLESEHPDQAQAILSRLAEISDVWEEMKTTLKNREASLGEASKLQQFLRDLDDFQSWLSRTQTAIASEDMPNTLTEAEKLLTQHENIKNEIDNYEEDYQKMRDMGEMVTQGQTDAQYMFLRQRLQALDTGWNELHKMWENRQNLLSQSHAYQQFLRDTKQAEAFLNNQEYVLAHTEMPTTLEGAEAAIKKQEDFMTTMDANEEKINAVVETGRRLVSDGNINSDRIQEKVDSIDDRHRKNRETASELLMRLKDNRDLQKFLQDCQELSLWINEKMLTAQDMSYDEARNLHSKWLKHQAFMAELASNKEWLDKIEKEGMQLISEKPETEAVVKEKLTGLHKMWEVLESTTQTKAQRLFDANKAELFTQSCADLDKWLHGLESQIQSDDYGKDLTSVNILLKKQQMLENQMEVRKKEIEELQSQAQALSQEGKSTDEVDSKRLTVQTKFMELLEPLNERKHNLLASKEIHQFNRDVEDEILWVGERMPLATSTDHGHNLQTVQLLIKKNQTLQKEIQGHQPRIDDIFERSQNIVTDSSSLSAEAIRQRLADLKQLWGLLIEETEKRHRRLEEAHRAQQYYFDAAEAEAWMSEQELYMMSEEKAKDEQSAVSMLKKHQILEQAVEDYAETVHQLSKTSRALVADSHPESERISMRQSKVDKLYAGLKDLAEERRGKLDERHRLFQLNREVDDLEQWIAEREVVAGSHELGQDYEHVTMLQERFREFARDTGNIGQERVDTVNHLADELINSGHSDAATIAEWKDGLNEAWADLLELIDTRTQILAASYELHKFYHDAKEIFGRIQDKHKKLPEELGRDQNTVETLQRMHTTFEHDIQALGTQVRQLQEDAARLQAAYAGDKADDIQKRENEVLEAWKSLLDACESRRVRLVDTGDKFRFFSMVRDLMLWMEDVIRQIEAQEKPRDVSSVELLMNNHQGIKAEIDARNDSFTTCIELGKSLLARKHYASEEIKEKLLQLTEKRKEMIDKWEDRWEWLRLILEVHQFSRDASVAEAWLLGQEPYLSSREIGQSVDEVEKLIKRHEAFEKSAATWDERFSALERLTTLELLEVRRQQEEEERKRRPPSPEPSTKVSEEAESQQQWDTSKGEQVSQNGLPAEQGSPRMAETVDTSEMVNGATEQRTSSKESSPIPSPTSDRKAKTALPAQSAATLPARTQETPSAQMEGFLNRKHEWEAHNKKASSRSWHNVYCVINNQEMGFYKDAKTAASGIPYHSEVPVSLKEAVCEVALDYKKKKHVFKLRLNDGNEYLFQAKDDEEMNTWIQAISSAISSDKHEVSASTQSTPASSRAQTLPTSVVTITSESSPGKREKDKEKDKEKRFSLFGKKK
Sequence of UniProt Q15796 (Q15796 whole entry, looked up): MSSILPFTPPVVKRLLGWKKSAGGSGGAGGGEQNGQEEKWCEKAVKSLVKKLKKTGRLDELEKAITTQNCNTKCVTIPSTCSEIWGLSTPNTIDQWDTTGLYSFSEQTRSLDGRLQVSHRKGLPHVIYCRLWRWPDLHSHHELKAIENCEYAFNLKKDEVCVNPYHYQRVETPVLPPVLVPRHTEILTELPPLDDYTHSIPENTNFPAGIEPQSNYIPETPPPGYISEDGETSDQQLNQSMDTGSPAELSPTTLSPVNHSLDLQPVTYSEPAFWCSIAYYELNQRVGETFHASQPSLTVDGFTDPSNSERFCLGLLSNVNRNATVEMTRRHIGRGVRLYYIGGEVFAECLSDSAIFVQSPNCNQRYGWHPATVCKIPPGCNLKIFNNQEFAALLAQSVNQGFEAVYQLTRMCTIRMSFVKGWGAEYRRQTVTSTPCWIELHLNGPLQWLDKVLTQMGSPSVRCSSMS
Sequence of UniProt O14776 (O14776 whole entry, looked up): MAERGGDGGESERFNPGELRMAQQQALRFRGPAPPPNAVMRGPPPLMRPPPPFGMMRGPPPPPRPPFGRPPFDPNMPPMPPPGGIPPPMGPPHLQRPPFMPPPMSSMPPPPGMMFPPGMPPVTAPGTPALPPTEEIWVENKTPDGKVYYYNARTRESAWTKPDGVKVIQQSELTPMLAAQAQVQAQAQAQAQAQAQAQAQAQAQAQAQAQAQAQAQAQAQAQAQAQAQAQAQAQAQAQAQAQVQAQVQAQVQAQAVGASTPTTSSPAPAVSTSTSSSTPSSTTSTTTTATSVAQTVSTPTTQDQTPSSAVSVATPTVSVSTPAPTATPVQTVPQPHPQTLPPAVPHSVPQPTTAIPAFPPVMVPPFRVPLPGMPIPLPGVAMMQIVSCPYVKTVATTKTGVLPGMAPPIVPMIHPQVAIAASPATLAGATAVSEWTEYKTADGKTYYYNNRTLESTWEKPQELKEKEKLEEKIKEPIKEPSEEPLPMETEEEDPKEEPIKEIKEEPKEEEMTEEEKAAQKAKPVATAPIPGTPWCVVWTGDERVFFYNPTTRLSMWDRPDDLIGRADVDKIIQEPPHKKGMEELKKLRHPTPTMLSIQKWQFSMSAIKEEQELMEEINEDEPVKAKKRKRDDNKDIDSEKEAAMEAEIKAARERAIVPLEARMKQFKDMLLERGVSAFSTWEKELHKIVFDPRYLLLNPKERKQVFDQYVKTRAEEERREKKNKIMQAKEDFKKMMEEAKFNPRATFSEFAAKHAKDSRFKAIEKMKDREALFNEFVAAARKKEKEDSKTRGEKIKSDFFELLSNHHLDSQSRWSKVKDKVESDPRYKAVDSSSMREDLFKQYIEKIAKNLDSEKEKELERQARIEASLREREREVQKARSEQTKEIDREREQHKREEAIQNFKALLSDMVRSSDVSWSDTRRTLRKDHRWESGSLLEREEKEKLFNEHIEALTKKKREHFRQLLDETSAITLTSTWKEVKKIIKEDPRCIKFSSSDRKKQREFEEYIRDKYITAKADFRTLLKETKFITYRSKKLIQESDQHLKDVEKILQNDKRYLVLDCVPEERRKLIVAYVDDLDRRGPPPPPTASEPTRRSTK
Sequence of UniProt Q9UH99 (Q9UH99 whole entry, looked up): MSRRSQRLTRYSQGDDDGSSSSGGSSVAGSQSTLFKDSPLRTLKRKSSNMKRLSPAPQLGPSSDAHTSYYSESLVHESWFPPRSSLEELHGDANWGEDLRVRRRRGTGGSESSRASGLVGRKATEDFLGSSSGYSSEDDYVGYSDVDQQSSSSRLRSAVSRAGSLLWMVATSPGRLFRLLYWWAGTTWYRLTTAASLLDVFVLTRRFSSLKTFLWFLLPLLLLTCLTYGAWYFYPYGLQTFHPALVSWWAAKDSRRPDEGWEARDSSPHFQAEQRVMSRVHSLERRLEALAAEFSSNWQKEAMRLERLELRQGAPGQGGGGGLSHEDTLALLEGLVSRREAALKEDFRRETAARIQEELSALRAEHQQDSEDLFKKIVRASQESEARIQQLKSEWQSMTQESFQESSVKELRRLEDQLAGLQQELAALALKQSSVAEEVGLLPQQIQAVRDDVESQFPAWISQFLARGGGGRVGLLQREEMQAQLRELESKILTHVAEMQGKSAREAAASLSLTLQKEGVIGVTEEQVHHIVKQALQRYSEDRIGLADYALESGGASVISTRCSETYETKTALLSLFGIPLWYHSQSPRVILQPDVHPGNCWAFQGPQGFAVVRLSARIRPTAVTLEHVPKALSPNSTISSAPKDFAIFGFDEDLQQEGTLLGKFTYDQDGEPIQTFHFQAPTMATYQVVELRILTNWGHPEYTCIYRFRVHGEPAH

Row | Target | log2 fold change [1] | log2 fold change [2] | log2 fold change [3] | log2 fold change [4] | log2 fold change (entinostat) | log2 fold change (vorinostat) | log2 fold change (citarinostat) | log2 fold change (silmitasertib) | log2 fold change [5] | log2 fold change [6] | log2 fold change (entospletinib)
1 | SPTBN1 (UniProt Q01082) | -0.051 | -0.04 | -0.041 | -0.016 | 0.011 | 0.026 | -0.009 | 0.127 | 0.009 | -0.007 | 0.024
2 | STK11IP (UniProt Q8N1F8) | 0.098 | -0.412 | -0.285 | 0.086 | 0.046 | -0.184 | -0.032 | 0.217 | 0.095 | 0.016 | 0.036
3 | SMAP2 (UniProt Q8WU79) | -0.013 | 0.024 | -0.043 | -0.069 | -0.01 | 0.002 | 0.056 | 0.06 | -0.122 | -0.028 | 0.019
4 | SLC30A7 (UniProt Q8NEW0) | -0.035 | 0.013 | -0.276 | -0.178 | 0.024 | -0.024 | -0.028 | 0.039 | 0.025 | -0.032 | -0.201
5 | STAT5B (UniProt P51692) | -0.027 | -0.022 | -0.207 | -0.129 | 0.282 | 0.18 | 0.15 | 0.043 | 0.045 | 0.024 | -0.053
6 | SMPD4 isoform 4 (UniProt Q9NXE4) | -0.008 | -0.075 | -0.141 | -0.059 | 0.033 | 0.084 | -0.039 | 0.085 | 0.012 | 0.268 | 0.143
7 | SMG1 (UniProt Q96Q15) | -0.073 | -0.111 | -0.101 | -0.073 | -0.097 | -0.012 | 0.024 | 0.142 | 0.013 | -0.187 | -0.004
8 | SPART (UniProt Q8N0X7) | -0.032 | -0.105 | -0.053 | 0.006 | 0.043 | -0.032 | 0.015 | 0.081 | -0.024 | 0.04 | -0.005
9 | SMAD2 (UniProt Q15796) | -0.184 | -0.064 | 0.005 | -0.039 | -0.103 | -0.051 | 0.034 | -0.073 | 0.009 | -0.018 | -0.013
10 | STX17 (UniProt P56962) | 0.027 | -0.073 | -0.096 | 0.126 | -0.001 | -0.02 | 0.254 | 0.087 | -0.026 | -0.059 | -0.071
11 | SRI (UniProt P30626) | -0.014 | 0.081 | -0.04 | 0 | 0.058 | -0.044 | 0.027 | -0.004 | -0.045 | -0.038 | 0.019
12 | TFR2 (UniProt Q9UP52) | -0.039 | -0.004 | -0.601 (active) | 0.007 | 0.007 | 0.002 | 0.033 | -0.001 | -0.035 | -0.067 | 0.052
13 | SNX1 (UniProt Q13596) | -0.01 | -0.375 (active) | -0.336 (active) | 0.011 | 0.121 | 0.147 | 0.054 | -0.062 | -0.04 | -0.094 | -0.002
14 | SPR (UniProt P35270) | 0.006 | 0.13 | 0.491 (active) | -0.002 | -0.049 | -0.154 | -0.041 | 0.004 | 0.176 | 0.066 | 0.057
15 | TAX1BP1 (UniProt Q86VP1) | 0.028 | -0.062 | -0.202 | -0.102 | -0.013 | -0.183 | 0.061 | 0.042 | -0.011 | -0.081 | 0.029
16 | TBC1D15 isoform 3 (UniProt Q8TC07) | -0.013 | -0.086 | -0.202 | -0.033 | 0.118 | 0.101 | 0.036 | 0.071 | -0.008 | -0.059 | 0.007
17 | SRSF9 (UniProt Q13242) | 0.079 | 0.17 | 0.398 | 0.171 | -0.072 | 0.029 | -0.114 | 0.195 | 0.245 | -0.237 | 0.094
18 | TCERG1 (UniProt O14776) | -0.026 | -0.075 | -0.123 | -0.112 | 0.159 | 0.129 | 0.129 | 0.022 | -0.153 | 0 | -0.043
19 | TIMM44 (UniProt O43615) | -0.085 | -0.141 | -0.372 (active) | -0.023 | 0.084 | 0.04 | 0.066 | -0.041 | -0.027 | -0.048 | -0.036
20 | SUN2 (UniProt Q9UH99) | 0.002 | 0.011 | -0.054 | -0.03 | 0.054 | 0.018 | 0.019 | 0.007 | 0.097 | -0.087 | 0
21 | STAM2 (UniProt O75886) | -0.111 | -0.136 | -0.133 | -0.101 | 0.012 | 0.04 | 0.026 | 0.049 | -0.041 | 0.064 | 0.052
22 | TAOK3 (UniProt Q9H2K8) | -0.013 | -0.149 | -0.048 | 0 | 0.034 | 0.036 | 0.106 | 0 | 0.021 | -0.203 | -0.016
23 | SPINDOC (UniProt Q9BUA3) | 0.09 | 0.003 | 0.014 | -0.061 | -0.188 | -0.014 | -0.106 | -0.061 | -0.102 | 0.053 | 0.018
24 | TARS2 (UniProt Q9BW92) | 0.008 | -0.018 | -0.27 (active) | -0.031 | 0.011 | -0.051 | 0.038 | -0.005 | -0.057 | -0.008 | -0.072
25 | SLC25A36 (UniProt Q96CQ1) | 0.131 | 0.035 | 0.015 | -0.123 | 0.036 | 0.003 | 0.063 | 0.106 | 0.027 | 0.028 | 0.022
26 | SLC25A38 (UniProt Q96DW6) | 0.035 | -0.068 | -0.21 | 0.06 | -0.049 | -0.096 | 0.02 | 0.069 | -0.022 | -0.028 | -0.02
27 | STARD7 (UniProt Q9NQZ5) | -0.048 | -0.113 | -0.088 | 0.012 | 0.008 | 0.114 | 0.073 | -0.011 | 0.341 (active) | -0.089 | -0.052
